From PubChem
USP2a inh: inhibitors of human ubiquitin-specific protease USP2a; USP2 core, Ub-CHOP2 coupled fluorogenic reporter, 485/531; AID 463254; O75604; hit rate 0.01% among 330,000; Potency, µM (top dose mostly 38.3 µM), for inactives: at the top dose activity change, negative = inhibition, hits mostly inhibitors;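 further: potency means the concentration at half of the fitted maximal effect; plate controls were DMSO wells for no effect and full inhibition by NEM control for full effect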
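USP2 core (10nM final) preincubated 30min RT with compound in 20mM Tris-HCl pH 8.0, 2mM CaCl2, 2mM beta-mercaptoethanol, 0.05% CHAPS; 25nM Ub-CHOP2 plus 25nM reporter substrate added, fluorescence (Ex485/Em531) read after 60min.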
PLK1 PBD block: blocks phosphopeptide binding to human PLK1 polo-box domain; P53350; Plk1 PBD binding of FITC phosphopeptide, fluorescence polarization; Potency, µM, for the others: max response, negative = inhibition, most hits filed as inhibitors; hit rate 2.8% among 360,000; AID 720504; further: potency means the concentration at half of the fitted maximal effect; series mostly up to about 57 µM; nearly all actives have a fitted effect of over 65% in size
PI5P4Ka inh: inhibitors of human PI5P4K alpha | PI5P4Kalpha enzyme, ADP-Glo luminescence, 60 min; active compounds read low | AID 652105 | hit rate 1.2% among 330,000 | P48426 | max response, %; active means max response of -50% or lower; inconclusive means between -30% and -50%; inactive means -30% or higher; further: value at the top dose of about 77 µM
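Single end-point luminescence (ADP-Glo) quantified ADP from PI5P4Kalpha turnover; ATP 5 microM final, 1 h at RT, 0.1% CHAPS and 0.28 mM EGTA in HEPES pH 7.4.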
USP1-UAF1 inh: blocks the human USP1/UAF1 deubiquitinase complex; recombinant USP1/UAF1, Ub-Rhodamine cleavage fluorescence; Potency, µM (top dose mostly 57.1 µM), without a hit: at the highest dose activity change, negative = inhibition, hits mostly inhibitors; hit rate 0.23% among 390,000; further: potency means the concentration at half of the fitted maximal effect; nearly all actives have a fitted effect of over 60% in size
Target sequence (O94782 whole entry, looked up): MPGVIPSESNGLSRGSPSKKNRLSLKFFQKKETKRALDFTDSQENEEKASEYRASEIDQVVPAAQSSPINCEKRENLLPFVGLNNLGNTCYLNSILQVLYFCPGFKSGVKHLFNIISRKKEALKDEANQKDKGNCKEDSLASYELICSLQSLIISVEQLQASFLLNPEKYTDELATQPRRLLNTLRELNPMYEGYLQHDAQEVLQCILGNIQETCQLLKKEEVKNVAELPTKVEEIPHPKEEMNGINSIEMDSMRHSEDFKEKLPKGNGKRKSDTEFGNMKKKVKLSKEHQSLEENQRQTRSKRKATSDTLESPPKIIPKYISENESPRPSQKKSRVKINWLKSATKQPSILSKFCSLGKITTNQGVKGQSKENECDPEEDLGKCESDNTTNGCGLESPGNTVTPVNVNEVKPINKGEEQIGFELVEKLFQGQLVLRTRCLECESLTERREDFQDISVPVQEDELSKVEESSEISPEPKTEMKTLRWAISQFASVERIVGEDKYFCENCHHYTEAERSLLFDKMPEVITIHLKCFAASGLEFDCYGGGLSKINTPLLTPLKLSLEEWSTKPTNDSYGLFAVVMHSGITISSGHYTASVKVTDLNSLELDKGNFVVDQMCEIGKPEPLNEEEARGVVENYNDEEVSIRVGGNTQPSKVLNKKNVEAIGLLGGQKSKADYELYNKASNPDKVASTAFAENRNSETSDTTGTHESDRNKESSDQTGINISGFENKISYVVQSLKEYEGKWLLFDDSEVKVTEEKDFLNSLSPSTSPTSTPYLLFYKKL
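High-throughput fluorogenic screen: 1nM USP1/UAF1 complex, Ub-Rho substrate 150nM final, 50mM HEPES pH 7.8 with 0.5mM EDTA, 0.1 mg/ml BSA, 1mM TCEP and 0.01% Tween-20.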
WRN helicase inh: WRN helicase (human) inhibition | Q14191 | WRN helicase unwinding, fluorescent forked duplex, kinetic | Potency, µM (doses to about 114 µM), inactives show at the top dose activity change, negative = inhibition, hits mostly inhibitors | hit rate 0.46% among 360,000; further: potency means the concentration at half of the fitted maximal effect; nearly all actives have a fitted effect of over 55% in size
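Primary qHTS, 1536-well format. 20 nM WRN + compound, 15 min RT; start with 100 nM forked fluorophore/quencher duplex, 2 mM ATP (final); kinetic read ex 525/em 598 nm.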
* marks the source's active call; other numbers are inactive results; ? = inconclusive; nt = no result shown; [ ] = remark or other dose. A selection: hits, their analogues and other compounds. The true share with any hit is near 3.3%. Unless noted, the call rests on the fitted dose curve; in most records, active means well fitted curve in the direction sought with a large enough effect; inconclusive means small, poorly fitted or top-dose-only effect, or another doubt; inactive means no such curve, though single readings can be large; an effect the other way counts as inactive or inconclusive. Unless noted, on the % scale 0 is the no-effect control and ±100 the full control effect.

SMILES | USP2a inh | PLK1 PBD block | PI5P4Ka inh | USP1-UAF1 inh | WRN helicase inh
Cc1cc(C)cc(-n2cnc3cc(C(=O)NCCc4ccccc4)ccc32)c1 | nt | nt | nt | -23.3% | nt
CCOC(=O)CSC(=S)NC(=O)c1ccc(OC)cc1 | 1.3% | 2.99µM* | ? | -10.5% | -2.3%
CNC(=O)CCCc1nc(-c2ccccc2Cl)no1 | 3.3% | 23.8µM* | nt | 4.5% | -8.5%
CN(C)c1ccc2nc3ccc(=[N+](C)C)cc-3sc2c1 | 0.7% | -16.1% | -24.3 | -22.9% | nt
O=S(=O)(Nc1ncnc2sc3c(c12)CCC3)c1ccc2ccccc2c1 | -5.1% | 33.6µM* | -10.4 | -12.5% | -31.6%
C=CCOC(=O)C1=C(C)NC(SCC(=O)OCC)=C(C#N)C1c1ccc(O)c(OC)c1 (stereo not given) | 3.1% | -20.4% | -53.7* | -23.5% | -34.1%
Cc1cc(C)c2oc(C(=O)NCCc3ccc(S(N)(=O)=O)cc3)cc(=O)c2c1 | -0.4% | -3.6% | -2.3 | -8.7% | 2.5%
Cc1ccc2c(=O)cc(C(=O)Nc3c(C(=O)c4ccccc4)oc4ccccc34)oc2c1C | nt | nt | nt | -14.1% | nt
C=CCSc1nc2c(c(=O)[nH]c(=O)n2C)n1Cc1ccc(C)cc1 | 3.0% | 21.2µM* | -4.1 | -17.8% | 2.7%
c1cc(CNCCCN2CCOCC2)ccn1 | 2.8% | -7.8% | 1.2 | -15.1% | -2.3%
CN(C)c1ccc(NC(=S)c2ccc3ccccc3n2)cc1 | -1.4% | 1.06µM* | -1.0 | -19.1% | 4.9%
COC(=O)c1ccc(NC(=S)NC(=O)c2c(Cl)cnn2C)cc1 | 2.4% | -12.9% | -0.2 | -27.2% | 1.5%
CN1Cc2c(N3CCOCC3)nc(SCc3ccccc3)c(C#N)c2CC1(C)C | -11.9% | -9.5% | nt | -14.0% | -13.6%
O=C1CCCc2c1cc(-c1ccccc1)n2-c1ccc(O)cc1 | -0.9% | -16.0% | ? | 2.1% | 2.0%
CCc1ccc(OCC(=O)NCC(c2ccc(OC)cc2)N2CCOCC2)cc1 (stereo not given) | nt | nt | nt | -15.8% | nt
COc1cccc(N(CC(=O)Nc2ccccc2C)S(C)(=O)=O)c1 | 1.7% | -6.4% | nt | 3.1% | -3.2%
COc1ccc(C(=O)NCCc2cn3ccccc3n2)cc1 | 1.0% | 29.9µM* | -2.3 | -5.8% | 2.9%
CC(CC(=O)N1CCc2ccccc21)S(=O)(=O)c1ccc2c(c1)NC(=O)CO2 (stereo not given) | 4.6% | 26.7µM* | -1.0 | -6.7% | 7.6%
CCOc1ccc(CCNC(=O)CSc2nc3ccccc3nc2Cc2ccc(C)cc2)cc1OCC | nt | nt | nt | -5.2% | nt
COc1ccc(C2CC(=O)N3CN(c4ccc(C)c(Cl)c4)CSC3=C2C#N)cc1 (stereo not given) | 2.0% | 23.8µM* | -69.5* | -21.3% | -0.8%
CCOC(=O)C(C)Sc1nc(-c2ccco2)cc(C(F)(F)F)c1C#N (stereo not given) | 2.0% | -19.7% | -55.8* | -15.0% | ?
CCCN(CCC)S(=O)(=O)c1ccc(C(=O)N2CCn3c4c(c5cc(C)ccc53)CCCC42)cc1 (stereo not given) | nt | nt | nt | -1.2% | nt
C/C(=N\NS(=O)(=O)c1ccc(C)c([N+](=O)[O-])c1)c1cccs1 | 7.0% | ? | 0.4 | -18.3% | -5.9%
CCn1cc(C(=O)NC(=S)Nc2ccccc2[N+](=O)[O-])cn1 | -0.5% | ? | -22.2 | -13.8% | -10.4%
Cc1nc(NC(N)=S)sc1C(=O)Nc1ccccc1 | 1.0% | ? | nt | -9.4% | 2.4%
SMILES | USP2a inh | PLK1 PBD block | PI5P4Ka inh | USP1-UAF1 inh | WRN helicase inh
CCCCC(=O)N1C(C)CCC1C (stereo not given) | nt | 23.8µM* | -2.6 | -15.0% | 4.1%
COc1ccc(OC)c(CNC(=O)c2nn(-c3ccc(OC)c(Cl)c3)c(=O)c3c2c2ccccc2n3C)c1 | nt | nt | nt | 3.4% | nt
CCOc1ncccc1C(=O)OCC(=O)c1ccc(F)cc1 | 2.1% | 16.8µM* | -14.7 | -3.7% | -9.3%
O=C(Nc1ccc(-c2nc3cc(Cl)ccc3o2)cc1)c1cc(Br)ccc1Cl | nt | nt | nt | -12.6% | nt
CN(C)/C=C/c1c([N+](=O)[O-])c2ccc(O)cc2n1-c1ccccc1 | -2.4% | 0.4% | -58.9* | -10.3% | -32.4%
C[C@H](NC(=O)N1CCn2c1nc1ccccc12)C(=O)N1CCCCC1 | 0.9% | 8.44µM* | ? | -25.2% | 2.0%
CCOC(=O)c1c(C)oc2c1c1c(c3ccccc32)OCN(Cc2cccnc2)C1 | -1.2% | 4.74µM* | -22.1 | -23.9% | -32.2%
COc1ccc(S(=O)(=O)N2CC=C(C(=O)NC3CCCC3)CC2)cc1 | 0.8% | 29.9µM* | -0.9 | -14.4% | -8.2%
Cc1ccc(CN2CCC(CNS(=O)(=O)c3ccc(-c4ccc(=O)[nH]n4)s3)CC2)cc1 | -1.3% | 29.9µM* | -3.2 | -13.1% | -3.1%
CCN(CC)c1ccc(N=Cc2cc(Br)ccc2O)cc1 | 3.6% | -4.9% | 4.9 | ? | -3.0%
C=CCOc1ccc(/C=C\c2nc(O)c([N+](=O)[O-])c(=O)[nH]2)cc1OC | 0.0% | -15.8% | ? | -18.7% | -17.4%
COc1ccc(/C=C2\SC(=S)N(CCCC(=O)Nc3ccccc3C(=O)O)C2=O)cc1OC | 1.7% | -11.1% | -64.3* | ? | 2.9%[11.6 µM]
CC(=O)Oc1oc(-c2ccccc2)nc1C=Nc1ccc(N(C)C)cc1 | 8.6% | -13.5% | 2.3 | 25.1µM* | 7.3%
CS(=O)(=O)c1ccc(Sc2nc3ccccc3s2)c([N+](=O)[O-])c1 | -3.6% | -15.0% | 4.9 | -18.9% | -1.9%
C[C@@H](C(=O)NCc1ccccc1)[C@@H]1C[C@@]1(C)[C@@H](NC(=O)OCc1ccccc1)c1ccccc1 | -6.8% | 2.5% | -2.8 | -26.3% | -8.7%
Clc1ccc(Cn2nnc(-c3ccccc3)n2)cc1 | -2.8% | -18.7% | 9.2 | -11.6% | -2.0%
COc1ccc(Cc2nnc(NCCO)[nH]c2=O)cc1OC | 2.2% | 5.97µM* | -27.2 | -11.6% | ?
O=C(O)c1cccc(N2C(=O)c3ccc4c5c(ccc(c35)C2=O)C(=O)N(c2cccc(C(=O)O)c2)C4=O)c1 | 1.2% | -6.5% | -10.3 | -17.3% | -4.6%[11.6 µM]
O=c1cc(CSc2nnnn2-c2ccccc2)nc2nc[nH]n12 | -2.8% | -9.7% | -9.1 | -6.5% | 0.9%
Cc1ccc(C)n1-c1nnc(N2CCCC(C(=O)NCc3ccc(F)cc3)C2)s1 (stereo not given) | nt | nt | nt | -15.4% | nt
O=C1S/C(=C\c2cccs2)C(=O)N1c1ccc(O)cc1 | 2.2% | -7.5% | 1.0 | -20.4% | -0.6%
COc1ccccc1C(=O)NC(=O)CSc1nnc(SC)s1 | 0.3% | -6.2% | 6.1 | -21.0% | -8.1%
Cc1cc(-c2ccccc2)nc(N(C)NC(=O)c2cccc(C(F)(F)F)c2)c1S(C)(=O)=O | 4.9% | 29.9µM* | 0.4 | -11.6% | -1.2%
O=C(COC(=O)CC1CC2CCC1C2)Nc1cccc(S(=O)(=O)NC2=NCCCCC2)c1 (stereo not given) | -1.5% | 21.2µM* | -17.0 | -15.4% | 3.2%
CN(C)c1ccc(N=Cc2nc(-c3ccccc3)oc2O)cc1 | ? | 13.4µM* | 1.7 | -40.4% | ?
CCN(CC)CCCNC(=O)c1ccc2c(c1)N(Cc1c(F)cccc1Cl)C(=O)c1ccccc1S2 | nt | nt | nt | -10.3% | nt
